Results filed as inconclusive are left out. Calls of active or inactive are those of the source. Unless noted, the call rests on the fitted dose curve; in most records, active means well fitted curve in the direction sought with a large enough effect in the repeat runs; inconclusive means weak or mixed curves; inactive means no such curve, though single readings can be large; an effect the other way counts as inactive or inconclusive.
Key:
[1] = qHTS assay to identify small molecule antagonists of the peroxisome proliferator-activated receptor delta (PPARd) signaling pathway - cell viability counter screen (AID 743213); further: nearly all actives have a fitted effect of over 50% in size
Method in brief: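 Agonist-stimulated (L165041, 300 nM final) HEK293H PPARd UAS-bla cells are exposed to compounds for 17 h at 37 C, and ATP-based luminescence (CellTiter-Glo) from the same wells reports cytotoxicity.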

[2] = molecular target: Peroxisome proliferator-activated receptor delta (Homo sapiens) (UniProt Q03181); test: qHTS assay to identify small molecule antagonists of the peroxisome proliferator-activated receptor delta (PPARd) signaling pathway (AID 743215; active means well fitted inhibition curve with a large enough effect in the signal ratio in the repeat runs, not every such curve was filed as active; the % refers to the signal ratio; further: series mostly up to about 62 µM)
Method in brief: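 HEK293H GeneBLAzer PPARd UAS-bla reporter cells; cpd + L165041 300 nM final, 17 h 37 C; LiveBLAzer B/G FRET substrate 2 h RT; fluorescence intensity read-out. Antagonist mode.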

[3] = molecular target: Bile acid receptor (Homo sapiens) (UniProt Q96RI1); test: qHTS assay to identify small molecule antagonists of the farnesoid-X-receptor (FXR) signaling pathway (AID 743217; active means well fitted inhibition curve with a large enough effect in the signal ratio in the repeat runs, not every such curve was filed as active; the % refers to the signal ratio)
Method in brief: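 Read-out: beta-lactamase FRET fluorescence (LiveBLAzer B/G substrate, 2 h, room temperature) in GeneBLAzer FXR-UAS-bla HEK 293T cells. Compounds were co-dosed with 50 uM chenodeoxycholic acid (final) and incubated 16 h at 37 °C.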

[4] = qHTS assay to identify small molecule agonists of the farnesoid-X-receptor (FXR) signaling pathway - cell viability counter screen (AID 743218); further: nearly all actives have a fitted effect of over 45% in size
Method in brief: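 Luminescence from CellTiter-Glo, read after 30 min at RT, reports viability of GeneBLAzer FXR-UAS-bla HEK 293T cells treated 16 h with compounds in the wells used for the beta-lactamase reporter.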

[5] = molecular target: Bile acid receptor (Homo sapiens) (UniProt Q96RI1); test: qHTS assay to identify small molecule agonists of the farnesoid-X-receptor (FXR) signaling pathway (AID 743220; active means well fitted activation curve with a large enough effect in the signal ratio in the repeat runs, not every such curve was filed as active; the % refers to the signal ratio)
Method in brief: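 FXR-UAS-bla HEK 293T cells carrying a UAS-driven beta-lactamase reporter were plated for 5 h at 37C/5% CO2, then exposed to DMSO-dissolved Tox21 10K compounds for 16 h at 37C. A LiveBLAzer B/G FRET substrate was loaded for 2 h at room temperature before fluorescence reading.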

[6] = qHTS assay to identify small molecule antagonists of the farnesoid-X-receptor (FXR) signaling pathway - cell viability counter screen (AID 743221; active means well fitted cell-killing curve with a large enough effect in the repeat runs, not every such curve was filed as active; further: nearly all actives have a fitted effect of over 50% in size)
Method in brief: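 CellTiter-Glo, 30 min RT, luminescence; same wells as the LiveBLAzer FRET read. Cells: FXR-UAS-bla HEK 293T. Treatment: compound with chenodeoxycholic acid 50 uM final, 16 h at 37 C.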

[7] = molecular target: Vitamin D3 receptor (Homo sapiens) (UniProt P11473); test: qHTS assay to identify small molecule agonists of the vitamin D receptor (VDR) signaling pathway (AID 743222; calls by dose curve)
Method in brief: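 Beta-lactamase reporter readout (LiveBLAzer B/G FRET, 2 h RT) in VDR-bla cells after 16 h compound treatment at 37C, 5% CO2; cells pre-incubated 4 h before pin transfer of DMSO solutions.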

[8] = qHTS assay to identify small molecule agonists of the vitamin D receptor (VDR) signaling pathway - cell viability counter screen (AID 743224); further: series mostly up to about 63 µM; nearly all actives have a fitted effect of over 50% in size
Method in brief: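 Cytotoxicity counter screen: VDR-bla cells, 16 h compound exposure at 37C, 5% CO2; CellTiter-Glo luminescence, 30 min RT, same wells as bla read.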

[9] = molecular target: Peroxisome proliferator-activated receptor delta (Homo sapiens) (UniProt Q03181); test: qHTS assay to identify small molecule agonists of the peroxisome proliferator-activated receptor delta (PPARd) signaling pathway (AID 743212; calls by dose curve)
Method in brief: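 Beta-lactamase reporter read by fluorescence (LiveBLAzer B/G FRET, 2 h, room temperature). Test agents, in DMSO, incubated at 37 C with PPARd-bla HEK293H cells.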

[10] = molecular target: Vitamin D3 receptor (Homo sapiens) (UniProt P11473); test: qHTS assay to identify small molecule antagonists of the vitamin D receptor (VDR) signaling pathway (AID 743223; active means well fitted inhibition curve with a large enough effect in the signal ratio in the repeat runs, not every such curve was filed as active; the % refers to the signal ratio)
Method in brief: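 After VDR-bla cells are plated and left 4 h at 37C, DMSO-dissolved compounds and 3 nM (final) calcitriol agonist are added. Incubation continues 16 h at 37C; FRET beta-lactamase substrate then develops 2 h at room temperature.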
On the % scale 0 is the no-effect control and ±100 the full control effect.

Chain of Vitamin D3 receptor (Homo sapiens) (P11473 whole entry, looked up): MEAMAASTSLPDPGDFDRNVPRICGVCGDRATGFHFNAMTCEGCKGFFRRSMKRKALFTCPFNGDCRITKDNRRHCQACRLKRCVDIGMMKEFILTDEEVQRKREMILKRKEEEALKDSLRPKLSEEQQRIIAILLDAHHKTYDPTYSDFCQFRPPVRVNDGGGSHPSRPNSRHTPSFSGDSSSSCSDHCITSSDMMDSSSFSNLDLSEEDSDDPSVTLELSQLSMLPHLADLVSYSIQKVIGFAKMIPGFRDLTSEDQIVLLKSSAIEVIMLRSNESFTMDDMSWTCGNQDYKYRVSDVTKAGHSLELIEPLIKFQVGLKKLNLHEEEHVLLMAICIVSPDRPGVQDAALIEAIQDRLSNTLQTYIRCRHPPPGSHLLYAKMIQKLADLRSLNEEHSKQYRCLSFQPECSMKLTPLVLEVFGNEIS
Chain of Peroxisome proliferator-activated receptor delta (Homo sapiens) (Q03181 whole entry, looked up): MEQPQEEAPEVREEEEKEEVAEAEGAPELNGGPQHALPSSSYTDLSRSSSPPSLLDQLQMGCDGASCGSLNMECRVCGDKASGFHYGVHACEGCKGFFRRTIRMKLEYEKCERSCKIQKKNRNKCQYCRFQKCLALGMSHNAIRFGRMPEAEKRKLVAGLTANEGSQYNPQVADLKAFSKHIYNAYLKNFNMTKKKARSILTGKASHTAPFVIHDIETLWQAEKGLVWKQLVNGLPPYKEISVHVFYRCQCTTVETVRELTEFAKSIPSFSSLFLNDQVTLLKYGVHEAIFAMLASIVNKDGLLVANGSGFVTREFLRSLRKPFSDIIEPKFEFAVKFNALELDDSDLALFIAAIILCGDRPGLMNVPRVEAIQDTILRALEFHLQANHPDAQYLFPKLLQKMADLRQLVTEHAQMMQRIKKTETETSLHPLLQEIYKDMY
Chain of Bile acid receptor (Homo sapiens) (Q96RI1 whole entry, looked up): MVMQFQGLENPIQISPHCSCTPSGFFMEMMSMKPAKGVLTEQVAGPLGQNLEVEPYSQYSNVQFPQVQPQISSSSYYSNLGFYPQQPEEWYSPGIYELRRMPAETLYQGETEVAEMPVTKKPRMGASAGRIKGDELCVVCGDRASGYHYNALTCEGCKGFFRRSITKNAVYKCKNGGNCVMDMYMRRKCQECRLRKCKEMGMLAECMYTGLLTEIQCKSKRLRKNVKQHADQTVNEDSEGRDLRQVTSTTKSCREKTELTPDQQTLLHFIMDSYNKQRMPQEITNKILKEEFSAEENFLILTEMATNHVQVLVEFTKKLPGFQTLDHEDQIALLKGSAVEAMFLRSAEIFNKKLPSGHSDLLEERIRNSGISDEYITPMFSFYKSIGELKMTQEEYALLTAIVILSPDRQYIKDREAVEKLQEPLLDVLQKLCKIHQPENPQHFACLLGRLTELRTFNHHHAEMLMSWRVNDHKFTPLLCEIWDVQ

Nc1nc(Cl)cc(Cl)n1
inactive: outcome [1] | outcome [2] | outcome [3] | outcome [4] | outcome [5] | outcome [6] | outcome [7] | outcome [8]

CCCCCCCCCCCCCCCCN(C)C
inactive: viability change, negative = cytotoxic [1] 1.6% [at 6.26 µM] | ratio activity, negative = inhibition [2] -0.339% [at 6.26 µM] | activity change, negative = inhibition [3] -5.41% [at 5.95 µM] | viability change, negative = cytotoxic [4] 0.68% [at 5.95 µM] | activity change, negative = cytotoxicity [6] -0.818% [at 5.95 µM] | activity change, negative = cytotoxicity [8] 12.1% [at 5.95 µM]

CCCCNCC
inactive: outcome [9] | outcome [2] | outcome [4] | outcome [6] | outcome [8]

COc1ccc2cc(CCC(C)=O)ccc2c1
inactive: outcome [9] | outcome [4] | outcome [5] | outcome [6] | outcome [8]

Cc1cc2c(cc1CC(=O)c1sccc1S(=O)(=O)Nc1onc(C)c1Cl)OCO2
inactive: outcome [9] | outcome [4] | outcome [6] | outcome [10] | outcome [8]

CC(C)(C)C(=O)CC(=O)C(C)(C)C
inactive: outcome [1] | outcome [3] | outcome [4] | outcome [5] | outcome [6] | outcome [7] | outcome [10] | outcome [8]

Cc1nnc(C(=O)NC(C)(C)c2nc(C(=O)NCc3ccc(F)cc3)c(O)c(=O)n2C)o1
inactive: outcome [9] | outcome [4] | outcome [6] | outcome [10] | outcome [8]

C=CCOC(=O)CCCCCCCC
inactive: outcome [1] | outcome [3] | outcome [4] | outcome [5] | outcome [6] | outcome [7] | outcome [10]

CCOC(=O)[C@H](CCc1ccccc1)N[C@H]1CS[C@H](c2cccs2)CN(CC(=O)O)C1=O
inactive: outcome [9] | outcome [2] | outcome [4] | outcome [6] | outcome [8]

CCOC(=O)CN1CCCC1=O
inactive: outcome [1] | outcome [2] | outcome [4] | outcome [6] | outcome [10] | outcome [8]

COCc1nnc(-c2ccc[n+]([O-])c2)n1-c1c(Cl)c(Cl)cc2[nH]c(=O)c(=O)[nH]c12
inactive: outcome [1] | outcome [3] | outcome [4] | outcome [5] | outcome [6] | outcome [7] | outcome [10] | outcome [8]

C=CCN(CC=C)CC=C
inactive: outcome [9] | outcome [4] | outcome [6] | outcome [7] | outcome [8]

CC(=O)/C=C/C=C1/C2CCC(C2)C1(C)C (centres undefined)
inactive: outcome [1] | outcome [3] | outcome [4] | outcome [5] | outcome [6] | outcome [10] | outcome [8]

c1cc2ccc3ccc4ccc5cccc6c(c1)c2c3c4c56
inactive: viability change, negative = cytotoxic [1] -10.9% [at 2.83 µM] | ratio activity, negative = inhibition [2] 2.1% [at 2.83 µM] | activity change, negative = inhibition [3] 6.71% [at 2.69 µM] | viability change, negative = cytotoxic [4] 0.833% [at 2.7 µM] | activity change, negative = cytotoxicity [6] 2.77% [at 2.69 µM] | activity change, negative = inhibition [10] -9.77% [at 3.11 µM] | activity change, negative = cytotoxicity [8] 11.1% [at 2.7 µM]

CCO/C=C1\N=C(c2ccccc2)OC1=O
inactive: outcome [9] | outcome [2] | outcome [4] | outcome [6] | outcome [8]

O=C1CC2(CCCC2)CC(=O)N1CCNCC1COc2ccccc2O1 (centres undefined)
inactive: outcome [1] | outcome [3] | outcome [4] | outcome [5] | outcome [6] | outcome [7] | outcome [10] | outcome [8]

CCOC(=O)COc1ccc2c(C)c(CCN(CC)CC)c(=O)oc2c1Cl
inactive: outcome [1] | outcome [3] | outcome [4] | outcome [5] | outcome [6] | outcome [7] | outcome [8]

COc1ccccc1N1CCN(CC(O)COc2cc(OC)c(OC)c(OC)c2)CC1 (centres undefined)
inactive: outcome [9] | outcome [2] | outcome [4] | outcome [6] | outcome [8]

NCC1CCC(C(=O)Oc2ccc(CCC(=O)O)cc2)CC1 (centres undefined)
inactive: outcome [1] | outcome [2] | outcome [3] | outcome [4] | outcome [5] | outcome [6] | outcome [7] | outcome [10] | outcome [8]

Cc1ccc(OC(=O)CC(C)C)cc1
inactive: outcome [9] | outcome [3] | outcome [4] | outcome [5]

Cc1ccc(N)nc1
inactive: outcome [1] | outcome [2] | outcome [3] | outcome [4] | outcome [5] | outcome [6] | outcome [8]

CC(C)(C)OC=O
inactive: outcome [1] | outcome [3] | outcome [4] | outcome [5] | outcome [6] | outcome [10] | outcome [8]

O=C1CCCc2c(O)cccc21
inactive: outcome [1] | outcome [3] | outcome [4] | outcome [5] | outcome [6] | outcome [10] | outcome [8]

CCCCCCC(O)CO (centres undefined)
inactive: outcome [1] | outcome [2] | outcome [3] | outcome [4] | outcome [5] | outcome [6] | outcome [8]

O=C(O)COc1ccc2ccccc2c1
inactive: outcome [1] | outcome [3] | outcome [4] | outcome [5] | outcome [6] | outcome [10] | outcome [8]

Cc1nc2ccc(Cl)cc2[nH]1
inactive: outcome [1] | outcome [3] | outcome [4] | outcome [5] | outcome [6] | outcome [10] | outcome [8]

CCCCC(CC)CCC(CC(C)C)OS(=O)(=O)O (centres undefined)
inactive: outcome [1] | outcome [3] | outcome [4] | outcome [5] | outcome [6] | outcome [10] | outcome [8]

CN(C)CCc1c[nH]c2ccc(C[C@H]3COC(=O)N3)cc12
inactive: outcome [1] | outcome [3] | outcome [4] | outcome [5] | outcome [6] | outcome [8]

C[C@@H]1CCC[C@H](C)N1CCCC(O)(c1ccccc1)c1ccccn1 (some centres undefined)
inactive: outcome [9] | outcome [4] | outcome [6] | outcome [8]

Reference: PubChem BioAssay (Tox21)
